Screening data from PubChem BioAssay.
D1 antag: human D1 dopamine receptor antagonism. P21728. HEK293 TREx D1 cells, calcium flux, dopamine EC80; hits give low values. activity change, negative = inhibition, % at 10 µM. 360,000 compounds, 3.2% hits; in the data active means activity change below about -30%; further: on the % scale 0 is the no-effect control and ±100 the full control effect
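Inducible Hek293 Trex D1 cells (tetracycline, overnight, 30 C). Calcium dye 30–90 min RT. Antagonist mode: EC80 dopamine added after 180 s compound read.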
D1 PAM: enhances dopamine response at the human D1 receptor; P21728; HEK293 TREx D1 cells, calcium flux, dopamine EC20 potentiation; potentiation, % at 10 µM; AID 504651; 360,000 compounds, 0.036% hits; in the data active means potentiation above about 30%; further: 0% is about no effect
TRHR ag: agonists of human TRH receptor; TRHR cells, calcium flux fluo-8, FDSS agonist mode; P34981; 360,000 compounds, 0.18% hits; AID 493084; activation, % at 2 µM; further: 0% is about no effect
Target sequence (P34981 whole entry, looked up): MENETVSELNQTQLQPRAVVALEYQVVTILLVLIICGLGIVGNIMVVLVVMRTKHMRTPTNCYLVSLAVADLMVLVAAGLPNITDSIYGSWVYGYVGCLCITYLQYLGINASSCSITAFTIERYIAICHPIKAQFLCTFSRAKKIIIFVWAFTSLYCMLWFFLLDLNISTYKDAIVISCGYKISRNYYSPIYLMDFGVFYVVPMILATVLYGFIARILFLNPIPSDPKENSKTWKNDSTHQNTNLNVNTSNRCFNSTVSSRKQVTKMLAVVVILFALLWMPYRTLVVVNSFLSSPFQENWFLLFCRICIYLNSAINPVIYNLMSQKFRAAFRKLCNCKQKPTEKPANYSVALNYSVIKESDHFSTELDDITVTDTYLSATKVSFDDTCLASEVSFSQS
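Agonist-mode FDSS calcium read (Ex 480/Em 530, 1 s cycles) in 1536-well TRHR cells with fluo-8 dye, after 10-cycle baseline and 23 nL compound addition; TRH at EC20 (10 nM final) added afterwards for the enhancer phase.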
D1 agonist: agonists of human D1 dopamine receptor | 360,000 compounds, 1% hits | activation, % at 2 µM | HEK293 T-REx D1 cells, calcium flux, agonist mode | P21728; further: 0% is about no effect
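Inducible HEK293 T-REx D1 cells, force-coupled to calcium signalling, were plated at 4000 cells/well with tetracycline and held overnight at 30 C. After no-wash calcium dye loading, compound-evoked calcium rise over 180 s flagged agonists.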
TRHR enhancer: allosteric enhancers of human TRH receptor; P34981; enhancement, % at 2 µM; 360,000 compounds, 0.66% hits; TRHR cells, fluo-8 calcium fluorescence, EC20 TRH enhancement; in the data active means enhancement above about 30%; further: 0% is about no effect
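Enhancer read-out: after compound pinning and an initial kinetic agonist-mode read, an EC20 of TRH (10 nM final) was injected and fluo-8 calcium signal (Ex 480/Em 530) followed at 1 s/cycle for 100 cycles in TRHR-expressing cells.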
* marks the source's active call; other numbers are inactive results; ! = a repeat was not active. This is a sample that favours compounds with a hit; in the whole collection about 4.7% have one here. Unless noted, no stated cut-off is given here; in the data, active means activation above about 30%; inactive means the rest.

SMILES	D1 antag	D1 PAM	TRHR ag	D1 agonist	TRHR enhancer
Nc1cc(S(=O)(=O)N2CCCCC2)ccc1N1CCCCC1	-21	-6	0	8	0
CC(C)CC(=O)NC(NC(=S)Nc1sc2c(c1C#N)CCCC2)C(Cl)(Cl)Cl (stereo not drawn)	-32*	-7	0	13	-6
COc1ccc(NC(=O)CC2C(=O)N(c3ccc(F)cc3)C(=O)N2CCc2sccc2C)cc1 (stereo not drawn)	-3	-3	1	4	1
Cn1nnnc1SCCCNCc1cc(Cl)ccc1OCc1ccc(F)cc1	-20	-1	0	23	-3
CCN(CC)C(=O)Oc1ccc2c(c1)O/C(=C\c1ccco1)C2=O	10	3	1	1	-9
O=C1C(Cl)=C(Nc2ccccc2)C(=O)c2ccccc21	-58*	-7	-1	7	-18
COCCN1C(=O)/C(=C/c2ccc(N3CCCC3)cc2)SC1=S	-1	0	44*	258*	-5
COc1ccc(C2N(c3ccc(Cl)cc3)C(=O)C3CCCN32)cc1 (stereo not drawn)	-38*	0	-1	3	5
CCC(C)n1c(=O)c2sccc2n2c(CCCC(=O)N3CCN(c4ccccc4)CC3)nnc12 (stereo not drawn)	-15	-4	0	2	4
CCOc1cc(/C=C2\SC(=S)N(NC(=O)c3cccnc3)C2=O)ccc1O	2	2	8	20	-4
CC1CCN(S(=O)(=O)c2ccc3[nH]ccc3c2)CC1	12	3	0	-4	5
Fc1ccc2[nH]c3c(c2c1)CN(C(=S)NCc1ccccc1)CC3	-38*	-4	-2	6	6
Cc1cccc(CC(=O)NCc2nc3cccnc3n2Cc2ccc(F)cc2)c1	14	2	-1	1	-1
OCCC1CN(Cc2cccn2-c2nccs2)CCN1C1CCCCC1 (stereo not drawn)	0	-1	0	1	-1
Cc1cccc(N2CCn3c2nc2c3c(=O)n(CCc3ccccc3)c(=O)n2C)c1	-2	-4	-1	2	-4
Cc1ccc2occ(CC(=O)N(Cc3ccc(N(C)C)cc3)C3CCS(=O)(=O)C3)c2c1 (stereo not drawn)	-43*	2	-1	1	2
COC(=O)c1ccccc1NC(=O)Cn1c(-c2nonc2N)nc2ccccc21	-67*	-10	0	0	1
COC1=C(Nc2ccc(OC)cc2)C(=O)c2ccccc2C1=O	-18	-3	-1	3	-5
Cc1cc2c(s1)c1cnn(Cc3c(C)cc(F)cc3C)c(=O)c1n2C	1	2	1	1	4
O=C(C1CCCCN1S(=O)(=O)c1ccccc1)N1CCN(C(c2ccccc2)c2ccccc2)CC1 (stereo not drawn)	-30*	2	0	8	-2
C=CCn1c(SCC(=O)N2CCCCCC2)nc2ccccc2c1=O	-32*	-4	0	1	7
CCC1CN(C(=O)N2CCC(C(=O)NCCc3ccccc3Cl)CC2)c2cc(C)ccc2O1 (stereo not drawn)	-5	3	0	1	-5
CCOc1ccccc1OCCN1CCC(Cc2ccccc2)CC1	-22	-16	-1	28	-1
Cc1ccc2oc(C(=O)Nc3nc(-c4ccc(F)cc4)ns3)c(C)c2c1	3	3	1	2	0
COCCCNC(=O)COc1ccc(Br)cc1Cl	-34*	-2	0	1	12
SMILES	D1 antag	D1 PAM	TRHR ag	D1 agonist	TRHR enhancer
COc1ccc(Br)cc1S(=O)(=O)N1CCCC1	-36*	-10	0	-2	-3
COc1cc(CNCc2ccc(SC)cc2)cc(OC)c1	-2	-1	0	33*	2
O=C(COC(=O)c1ccc2c(c1[N+](=O)[O-])C(=O)c1ccccc1C2=O)NC1CC1	-5	-3	0	0	0
CCCCCCCC[n+]1cccc(C(=O)N(CC)CC)c1	10	2	-1	1	2
COc1ccc(CNc2ncc(-c3ccccc3)n2C)c2ccccc12	-5	-8	0	10	1
CN1CCN(S(=O)(=O)c2ccc(NC(=O)c3ccc(Br)s3)cc2)CC1	-46*	-16	1	14	0
COc1cccc(-n2ccnc2SCC(=O)Nc2ccccc2F)c1	-37*	-5	-3	3	-3
COc1ccc(C(=O)c2cn(Cc3ccccc3)c3ccccc3c2=O)cc1OC	-33*	0	0	1	48*
C[C@H](NC(=O)[C@H]1N2C(=O)c3ccccc3C2SC1(C)C)C(=O)N1CCC[C@H]1CO (stereo partly drawn)	7	-5	0	40*	-7
O=C(Nc1cccc(Cl)c1)Nc1ccon1	-7	-6	1	6	39*
Cc1ccc(NC(=O)C2CCN(S(=O)(=O)c3ccc(Cl)c(C(F)(F)F)c3)CC2)nc1	-39*	-6	0	1	-11
N#C/C(=C\c1c[nH]c2ccccc12)C(N)=O	12	-3	-1	1	6
CCOC(=O)c1cnc2c(-c3ccccc3)cnn2c1N	-27	-2	0	2	-8
O=C(Nc1ccc(Cl)cc1)c1cc2c(Cl)nc3ccccc3c2s1	-8	-6	1	3	48*
Cc1cccc(Nc2nnc(-n3nc(C)cc3C)c3ccccc23)c1	-7	-2	-1	0	1
O=C(c1ccc(NS(=O)(=O)c2ccccc2)cc1)N1CCN(Cc2ccc3c(c2)OCO3)CC1	-19	-9	0	3	-1
O=C(CNc1cccc2ccccc12)N/N=C/c1ccc(OC(=O)/C=C/c2ccco2)cc1	-70*	-3	0	3	-2
COc1ccc(-n2ccnc2SCC(=O)Nc2ccccc2)cc1	-4	-3	0	3	5
COc1ccccc1C(=O)NC(CCSC)C(=O)NCCCSc1ccccc1 (stereo not drawn)	-1	0	0	92*	-8
CCOc1ccc(NC(=O)c2cc(=O)c3cc(CC)ccc3o2)cc1	2	0	0	1	3
COc1ccc(C(=O)/C=C/c2cn(CC(O)CN3CCN(C)CC3)c3ccccc23)cc1OC (stereo not drawn)	20	-5	13	8	-1
CC(=O)Nc1ccc2c(c1)OCCOCCOc1cc(NC(C)=O)ccc1OCCOCCOCCO2	-70*	-3	-1	1	-23
Cc1cc(NC(=O)c2cc(-c3cccs3)on2)no1	-42*	-10	1	7	-9
c1ccc(-n2ncc3c(NCCN4CCOCC4)ncnc32)cc1	-1	7	0	1	33*
Cc1ccc(C(=O)Nc2ccc(S(=O)(=O)N3CCOCC3)cc2)cc1	-6	2	-1	5	19
COc1ccc(C(=O)N[C@H](C(=O)NCc2ccc(C)cc2)C(C)C)cc1	23	-9	-1	3	0
CC(=O)COc1ccc2c(-c3cccc([N+](=O)[O-])c3)cc(=O)oc2c1	2	-1	0	0	-8
COc1ccc(-c2cn3cccnc3n2)cc1NC(=O)c1c(F)cccc1F	-35*	-3	0	-1	1
